Active and inactive are the calls of the source. Unless noted, how the calls were made is not given here.
Experiments:
[1] = tested on: Wnt5a (protein binding on small-molecule microarray); assay: small molecules binding Wnt5a protein – biophysical, small-molecule microarray, 635/667 nm fluorescence, primary screen (AID 1142); conditions: 635 nm fluorescence, higher = more signal;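 further: fluorescence read at 667 nm with signal to noise per printed feature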
[2] = ATP-based viability of Huh7 replicon cells – cell-based, CellTiter-Glo luminescence, basal, 48 h, cytotoxicity control for HCV replication inhibitor project, primary screen (AID 1143); conditions: higher = more signal, called active from +8 up or from −8 down;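 further: Huh7 hepatoma cells carrying a hepatitis C replication reporter with no stimulus; test concentration not given here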
[3] = Pseudomonas biofilm growth suppression – PAO1 strain, BacTiter-Glo luminescence, LB-PBS, primary screen (AID 1144); conditions: P. aeruginosa PAO1 biofilm, 12 h, higher = more signal
[4] = basal CRE-LacZ reporter activity in PC12 – cell-based, unstimulated, primary screen (AID 1145); conditions: no forskolin, luminescence, 4.5 h, higher = more signal, called active from +8 up or from −8 down
[5] = forskolin-driven CRE-LacZ activity in PC12 – cell-based, CRE-LacZ reporter, forskolin-stimulated, primary screen (AID 1146); conditions: luminescence, 4.5 h, higher = more signal, called active from +8 up or from −8 down;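 further: PC12 cells with 6xCRE LacZ reporter stimulated by forskolin 10 µM; beta-galactosidase reporter signal reflecting CREB driven transcription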
[6] = biological target: Streptavidin (Streptomyces avidinii) (UniProt P22629); assay: compounds binding control protein streptavidin – biophysical, small-molecule microarray, 635/667 nm fluorescence, artefact control for SMM compound annotation, primary screen (AID 1147); conditions: higher = more signal;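 further: signal reflects streptavidin binding to arrayed compounds as a control protein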
[7] = probe aInhba binding on compound microarray – biochemical, small-molecule microarray, 635/667 nm fluorescence, primary screen (AID 1148); conditions: higher = more signal;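 further: score merges 667nm spot fluorescence with signal-to-noise for antibody binding to printed compounds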
Torsin-1A (Homo sapiens) [8] = biological target: Torsin-1A (Homo sapiens) (UniProt O14656); assay: TOR1A wild-type binding on microarray – cell lysate, small-molecule microarray, lysate, 635/667 nm, primary screen (AID 1149); conditions: COS7 hTOR1A-WT lysate, 635 nm fluorescence, higher = more signal
Torsin-1A (Homo sapiens) [9] = biological target: Torsin-1A (Homo sapiens) (UniProt O14656); assay: torsin A mutant lysate binding on microarrays – cell lysate, small-molecule microarray, COS7 lysate, 635/667 nm fluorescence, primary screen (AID 1150); conditions: COS7 hTOR1A mutant lysate, 635 nm fluorescence, higher = more signal;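 further: score pools 667 nm emission and signal to noise measuring lysate protein binding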
[10] = tested on: Sonic hedgehog protein (Shh); assay: Sonic hedgehog microarray binding compounds – biochemical, small-molecule microarray, 635/667 nm fluorescence, primary screen (AID 1151); conditions: 635 nm fluorescence, higher = more signal;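 further: Shh protein binding to compounds spotted on small-molecule microarray slides; score combines spot fluorescence intensity with signal-to-noise across triplicate slides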
[11] = optical density shifts of acrAB sulA E. coli – strain DRC41, OD650, 48 h, E. coli filamentation inducer project, primary screen (AID 1152); conditions: higher = more signal, called active from +8 up or from −8 down;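 further: E. coli MC1000 strain DRC41 lacking acrAB efflux pump and sulA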
[12] = probe aLefty1 binding on compound microarray – biochemical, small-molecule microarray, 635/667 nm fluorescence, primary screen (AID 1153); conditions: higher = more signal;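 further: score merges spot fluorescence with signal-to-noise ratio from the scanned slide images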
[13] = plasmodial surface anion channel blockers, osmotic lysis – cell-based, P. falciparum Indochina, OD700, 1 h, primary screen (AID 1154); conditions: P. falciparum Indochina infected RBC osmotic lysis, higher = more signal, called active from +8 up or from −8 down
[14] = plasmodial surface anion channel blockers, osmotic lysis – cell-based, P. falciparum Indochina, OD700, 2 h, primary screen (AID 1155);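 further: lysis reports solute entry through the parasite surface anion channel PSAC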; conditions: P. falciparum Indochina infected erythrocytes, higher = more signal, called active from +8 up or from −8 down
[15] = changes in parasitized red cell lysis, either direction – P. falciparum Indochina, OD700, 3 h, PSAC antagonist project, primary screen (AID 1156); conditions: P. falciparum-infected erythrocytes, osmotic lysis, higher = more signal, called active from +8 up or from −8 down
[16] = plasmodial surface anion channel blockers, osmotic lysis – cell-based, P. falciparum Indochina, OD700, 18 h, primary screen (AID 1157); conditions: P. falciparum Indochina infected erythrocytes, osmotic lysis OD700, 18 h; higher = more signal, called active from +8 up or from −8 down
[17] = S6 kinase pathway phospho-S6 level changes – cell-based, A549, cytoblot, luminescence, serum-stimulated, primary screen (AID 1158); conditions: 5 h, higher = more signal;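 further: serum-stimulated A549 lung adenocarcinoma cells; signal is phosphorylated S6 detected by cytoblot immunostaining with HRP secondary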
[18] = biological target: NADPH oxidase 2 (Homo sapiens) (UniProt P04839); assay: compounds shifting NOX2 Amplex Red fluorescence – cell-based, HEK293-NOX2, PMA-stimulated, NOX inhibitor project, primary screen (AID 1159); conditions: 45 min, higher = more signal, called active from +8 up or from −8 down; further: test concentration not given here
[19] = biological target: NADPH oxidase 4 (Homo sapiens) (UniProt Q9NPH5); assay: compounds shifting NOX4 Amplex Red fluorescence – cell-based, HEK293-NOX4, tetracycline-induced, NOX inhibitor project, primary screen (AID 1160); conditions: HEK293-NOX4, Amplex Red H2O2 fluorescence, 45 min; higher = more signal, called active from +8 up or from −8 down
[20] = biological target: NADPH oxidase 5 (Homo sapiens) (UniProt Q96PH1); assay: compounds shifting NOX5 Amplex Red fluorescence – cell-based, HEK293-NOX5, NOX inhibitor project, primary screen (AID 1161); conditions: HEK293-NOX5, ionomycin, 45 min, higher = more signal
Chain of NADPH oxidase 5 (Homo sapiens) (Q96PH1 whole entry, looked up): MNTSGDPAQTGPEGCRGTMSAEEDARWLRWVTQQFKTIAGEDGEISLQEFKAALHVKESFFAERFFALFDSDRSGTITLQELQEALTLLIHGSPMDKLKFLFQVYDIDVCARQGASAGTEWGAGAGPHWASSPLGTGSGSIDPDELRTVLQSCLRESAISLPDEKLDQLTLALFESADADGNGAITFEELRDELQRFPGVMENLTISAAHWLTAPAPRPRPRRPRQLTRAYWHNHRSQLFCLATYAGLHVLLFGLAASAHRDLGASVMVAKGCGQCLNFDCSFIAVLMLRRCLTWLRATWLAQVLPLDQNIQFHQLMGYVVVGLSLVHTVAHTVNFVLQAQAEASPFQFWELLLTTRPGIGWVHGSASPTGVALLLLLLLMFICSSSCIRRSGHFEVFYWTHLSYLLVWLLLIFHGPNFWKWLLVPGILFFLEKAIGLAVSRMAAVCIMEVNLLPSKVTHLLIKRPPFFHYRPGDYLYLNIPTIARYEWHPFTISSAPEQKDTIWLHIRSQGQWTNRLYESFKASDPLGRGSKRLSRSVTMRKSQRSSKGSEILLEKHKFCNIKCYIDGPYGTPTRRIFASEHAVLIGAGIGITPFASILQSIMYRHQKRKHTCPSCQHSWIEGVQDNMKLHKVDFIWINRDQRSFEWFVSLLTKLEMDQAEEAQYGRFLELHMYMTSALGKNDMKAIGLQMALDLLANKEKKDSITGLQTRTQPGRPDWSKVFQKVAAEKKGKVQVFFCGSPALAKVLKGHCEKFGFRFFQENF

Chain of NADPH oxidase 4 (Homo sapiens) (Q9NPH5 whole entry, looked up): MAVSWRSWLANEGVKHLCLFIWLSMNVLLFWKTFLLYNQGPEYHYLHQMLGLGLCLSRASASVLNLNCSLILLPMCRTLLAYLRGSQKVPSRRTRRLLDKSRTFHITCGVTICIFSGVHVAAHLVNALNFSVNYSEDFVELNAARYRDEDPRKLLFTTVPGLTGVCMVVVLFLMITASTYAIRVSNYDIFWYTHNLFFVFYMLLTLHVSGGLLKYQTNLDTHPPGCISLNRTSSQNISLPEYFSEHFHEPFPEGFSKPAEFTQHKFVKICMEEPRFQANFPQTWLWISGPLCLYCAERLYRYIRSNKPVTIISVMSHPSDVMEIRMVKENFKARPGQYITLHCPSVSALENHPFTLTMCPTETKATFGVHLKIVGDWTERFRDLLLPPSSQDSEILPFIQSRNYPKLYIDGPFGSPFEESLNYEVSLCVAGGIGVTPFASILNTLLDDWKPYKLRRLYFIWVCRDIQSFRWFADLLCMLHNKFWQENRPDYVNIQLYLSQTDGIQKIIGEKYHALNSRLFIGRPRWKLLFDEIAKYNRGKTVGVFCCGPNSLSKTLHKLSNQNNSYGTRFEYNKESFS
Chain of NADPH oxidase 2 (Homo sapiens) (P04839 whole entry, looked up): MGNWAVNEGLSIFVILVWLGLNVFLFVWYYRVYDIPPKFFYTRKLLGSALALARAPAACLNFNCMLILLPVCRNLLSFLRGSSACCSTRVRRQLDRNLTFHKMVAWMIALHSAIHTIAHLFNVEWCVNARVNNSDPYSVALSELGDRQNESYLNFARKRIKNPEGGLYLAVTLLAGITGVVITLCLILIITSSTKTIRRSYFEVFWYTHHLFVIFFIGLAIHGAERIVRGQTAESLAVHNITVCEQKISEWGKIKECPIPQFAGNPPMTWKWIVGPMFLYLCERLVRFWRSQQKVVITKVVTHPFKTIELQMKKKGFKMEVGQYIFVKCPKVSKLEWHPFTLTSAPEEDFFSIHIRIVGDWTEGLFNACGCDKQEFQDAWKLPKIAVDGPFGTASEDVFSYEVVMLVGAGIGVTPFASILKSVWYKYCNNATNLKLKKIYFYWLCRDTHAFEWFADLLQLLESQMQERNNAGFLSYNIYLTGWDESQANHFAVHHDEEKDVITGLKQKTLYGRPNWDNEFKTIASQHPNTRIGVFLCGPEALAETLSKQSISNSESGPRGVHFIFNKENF
Chain of Torsin-1A (Homo sapiens) (O14656 whole entry, looked up): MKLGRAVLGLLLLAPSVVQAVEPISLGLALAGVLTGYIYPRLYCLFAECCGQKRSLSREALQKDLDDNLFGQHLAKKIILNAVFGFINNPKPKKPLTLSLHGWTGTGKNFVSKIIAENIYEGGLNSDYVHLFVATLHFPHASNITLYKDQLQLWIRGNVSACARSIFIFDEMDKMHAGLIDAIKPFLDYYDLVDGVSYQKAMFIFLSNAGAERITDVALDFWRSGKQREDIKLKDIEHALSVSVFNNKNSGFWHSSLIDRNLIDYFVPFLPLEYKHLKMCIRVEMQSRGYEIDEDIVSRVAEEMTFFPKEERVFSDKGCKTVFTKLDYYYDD
Chain of Streptavidin (Streptomyces avidinii) (P22629 whole entry, looked up): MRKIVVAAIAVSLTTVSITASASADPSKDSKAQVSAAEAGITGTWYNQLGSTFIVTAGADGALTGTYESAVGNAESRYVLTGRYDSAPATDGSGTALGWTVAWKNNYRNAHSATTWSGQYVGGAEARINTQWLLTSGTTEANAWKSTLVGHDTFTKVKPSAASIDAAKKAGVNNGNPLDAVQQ

Row | Compound | composite z-score [1] | z-score [2] | z-score [3] | z-score [4] | z-score [5] | composite z-score [6] | composite z-score [7] | composite z-score (Torsin-1A (Homo sapiens) [8]) | composite z-score (Torsin-1A (Homo sapiens) [9]) | composite z-score [10] | z-score [11] | composite z-score [12] | z-score [13] | z-score [14] | z-score [15] | z-score [16] | z-score [17] | z-score [18] | z-score [19] | z-score [20]
1 | CCOC(=O)[C@H](CC(C)C)NC(=O)CCC1CC(OC(=O)NCc2cccc3ccccc23)CC2(CCCC(COC(=O)NCCCN3CCCC3=O)O2)O1 (stereo not given in full) | -0.144 | -0.961 (inactive) | -0.908 (inactive) | -0.437 (inactive) | 0.501 (inactive) | 0.286 | -0.128 | 0.316 | 0.299 | 0.956 | 0.261 (inactive) | -0.177 | 0.51 (inactive) | 0.936 (inactive) | 0.662 (inactive) | 0.295 (inactive) | 0.285 | 1.51 (inactive) | 0.133 (inactive) | -0.877
2 | Cc1ccc(S(=O)(=O)N[C@H]2COC(=O)CC=C[C@H](C)[C@@H](NS(=O)(=O)c3ccc(C)cc3)COC(=O)CC=C[C@@H]2C)cc1 | -0.11 | -0.591 (inactive) | -0.681 (inactive) | -0.008 (inactive) | 0.556 (inactive) | 1.17 | -0.0645 | 0.649 | 0.741 | 0.483 | 0.373 (inactive) | -0.147 | 0.334 (inactive) | 0.283 (inactive) | 0.654 (inactive) | 0.441 (inactive) | -1.01 | 0.152 (inactive) | -1.92 (inactive) | -1.01
3 | COC(=O)[C@H](C)NC(=O)CCC1CC(OC(=O)NCc2cccc3ccccc23)CC2(CCCC(COC(=O)NCC(c3ccccc3)c3ccccc3)O2)O1 (stereo not given in full) | 0.345 | -0.145 (inactive) | -0.155 (inactive) | -0.437 (inactive) | 2.17 (inactive) | -0.244 | -0.11 | 0.113 | 0.452 | 0.759 | 0.223 (inactive) | -0.0562 | -0.228 (inactive) | -0.0825 (inactive) | -1.34 (inactive) | -0.242 (inactive) | 0.863 | -0.121 (inactive) | 1.09 (inactive) | 1.47
4 | O=C1[C@H]2[C@H]3[C@H](O)[C@H](O)CC(=NOC[C@@H](O)COCc4ccco4)[C@H]3CC[C@H]2C(=O)N1c1ccc(F)cc1F | -0.459 | -2.57 (inactive) | -1.34 (inactive) | 0.699 (inactive) | -0.455 (inactive) | -1.07 | -0.103 | 2.05 | 1.84 | 0.717 | -0.575 (inactive) | 0.153 | 1.12 (inactive) | -0.479 (inactive) | 0.679 (inactive) | -1.14 (inactive) | 1.69 | -0.249 (inactive) | 0.498 (inactive) | 1.09
5 | COc1ccc(COC(=O)NN=C2C[C@@H](O)[C@@H](O)[C@@H]3[C@@H]4C(=O)N(C5CCCCC5)C(=O)[C@@H]4CC[C@H]23)cc1 | -0.244 | -0.146 (inactive) | 0.345 (inactive) | 1.61 (inactive) | -0.0264 (inactive) | -0.332 | -0.337 | -0.0324 | 0.408 | -1.61 | -1.01 (inactive) | -0.0611 | 9.99 (active) | 1.51 (inactive) | 0.103 (inactive) | 0.549 (inactive) | 0.173 | -0.248 (inactive) | 0.507 (inactive) | -0.712
6 | O=c1n(Cc2cc3c(cc2Cl)OCO3)c(=O)n2n1CC[C@@H]1C(=NOCc3ccccc3)[C@H]3O[C@H]3[C@@H](O)[C@@H]12 | 0.141 | -0.742 (inactive) | 0.692 (inactive) | 0.16 (inactive) | 1.87 (inactive) | 0.767 | -0.0509 | 0.582 | 0.223 | 0.365 | 0.112 (inactive) | -0.055 | 0.99 (inactive) | -1.13 (inactive) | 0.434 (inactive) | -2.49 (inactive) | 1.63 | -0.641 (inactive) | 0.153 (inactive) | 0.615
7 | CC(=O)OC[C@H]1O[C@H](C#Cc2ccccc2)C=C[C@@H]1OC(C)=O | -0.118 | -2.96 (inactive) | 0.908 (inactive) | -0.256 (inactive) | 3.76 (inactive) | 0.0752 | -0.182 | 0.398 | -0.0454 | 0.337 | 0.714 (inactive) | -0.234 | 1.12 (inactive) | -0.08 (inactive) | -0.0923 (inactive) | -0.219 (inactive) | -0.283 | 1.61 (inactive) | 0.415 (inactive) | 1.54
8 | CO[C@H](C1CCCCC1)[C@H](C)C=CCC(=O)OCCCc1ccccc1 | -0.125 | 0.419 (inactive) | -0.294 (inactive) | 0.248 (inactive) | -0.468 (inactive) | 0.203 | -0.416 | 0.113 | 0.171 | -0.057 | 0.101 (inactive) | -0.194 | 1.56 (inactive) | 0.726 (inactive) | -1.17 (inactive) | 0.22 (inactive) | -0.285 | 0.435 (inactive) | -3.56 (inactive) | -2.56
9 | C[C@@H]1CC[C@H]2C(=O)O[C@@H](COc3ccc(C(C)(C)C)cc3)CN2[C@@H]1c1ccc(Br)cc1 | -0.176 | 0.301 (inactive) | 0.256 (inactive) | 0.764 (inactive) | 0.403 (inactive) | -0.259 | -0.0987 | -0.351 | -0.188 | -0.445 | 0.328 (inactive) | -0.229 | 0.857 (inactive) | 0.681 (inactive) | -1.34 (inactive) | 0.54 (inactive) | -0.0874 | -0.303 (inactive) | 0.732 (inactive) | 0.154
